PubChem BioAssay (NCI)
Compounds without any hit were thinned out: in the full panel of roughly 83,000, 20% have a hit.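 Interpretation: 100, growth as untreated; towards 0, rising growth inhibition; 0, no net growth; 0 to -100, cell death. Compounds scoring below 10 were considered active.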 Values without a mark were called inactive. Calls of active or inactive are those of the source.

tested on: NCI-H226 lung; test: NCI-60 one-dose screen, 48 h (100 = growth as untreated, 0 = no growth, -100 = all killed); conditions: 10 µM unless noted
Protocol: Growth inhibition of the NCI-H226 human Non-Small Cell Lung tumor cell line is measured as a screen for anti-cancer activity. Cells are grown in 96 well plates and exposed to the test compound for 48 hours. Compounds are tested at a single concentration, which is 10^-5 M for most compounds. The reported endpoint is percent growth (GI% or GIPRCNT), where numbers from 0 - 100% represent growth inhibition, and numbers from -100% - 0 represent cell death. For example, a value of 40 represents 60% growth inhibition. A value of 0 means no net growth occurred over the course of the experiment. A value of -40 indicates 40% of cells at the beginning of the experiment died by the end of the experiment. A value of -100 means all cells are dead at the end of the experiment.
NCI-60 Human Tumor Cell Lines Screen was performed using the standard one-dose NCI protocol, which is described in more detail at https://dtp.cancer.gov/discovery_development/nci-60/default.htm.
Compounds with GIPRCNT values below 10 were considered active. Activity score was based on GIPRCNT using the following formula: […]
Score is 0 for GIPRCNT values of 100 or above, 50 for GIPRCNT values of 0, and 100 for GIPRCNT values of -100.

Compound	growth
CCc1nc2cc(/C=C/C(=O)NO)c(F)cc2c(=O)n1CCc1ccccc1	3.63% (active)
Cn1cnc(-c2cc3nccc(Oc4ccc(NC(=S)NC(=O)Cc5ccccc5)cc4F)c3s2)c1	54.5%
Fc1ccc(NCc2cn(-c3ccccc3)nc2-c2ccc(OCc3ccccc3)cc2)cc1Cl	102%
Cc1cc(O)c2c(c1)C1OC(=O)CCCCCN1C1=C2C(=O)c2cccc(OC3CC(O)C(O)C(C)O3)c2C1=O (stereo not given)	118%
CCc1ccc(/C=C/c2ccc(O)c3ncccc23)[n+](C)c1	24.2%
CCOc1cc2ncc(C#N)c(Nc3ccc(OCc4ccccn4)c(Cl)c3)c2cc1NC(=O)/C=C/CN(C)C	47.2%
CN1C/C=C\CCOc2cccc(c2)-c2ccnc(n2)Nc2cccc(c2)C1	-33.7% (active)
CCc1cnn2c(NCc3ccc[n+]([O-])c3)cc(N3CCCC[C@H]3CCO)nc12	-6.42% (active)
CN[C@@H]1C[C@H]2O[C@@](C)([C@@H]1OC)n1c3ccccc3c3c4c(c5c6ccccc6n2c5c31)C(=O)N[C@H]4O	-47.1% (active)
CCCCN1C(=O)c2cccc3c(-c4ccc5c(c4)ncn5C4CCCCC4)ccc(c23)C1=O	101%
COC(=O)c1[nH]cnc1/N=N/N(C)CCO	101%
CNC(=O)c1c(C)oc2cc(Oc3ncnc4cc(OC)c(OC)cc34)ccc12	59.4%
O=[N+]([O-])c1cc(Br)cc2c1[nH]c1ccc(Br)cc12	53.9%
Nc1ccc(S(=O)(=O)O)c2cc(S(=O)(=O)O)cc(O)c12	105%
O=C(NOCCO)c1cc(CN2OCCCC2=O)c(F)c(F)c1Nc1ccc(I)cc1F	50.9%
Cc1c(Cn2c(C)nc3c(C(=O)O)cc(N4CCOCC4)cc32)cccc1C(F)(F)F	114%
CCc1cc2c(c3ccc(C(=O)CBr)cc13)CCCC2	92.2%
C=CCN1C(=O)c2cccc3c(-c4ccc5c(c4)ncn5C4CCCCC4)ccc(c23)C1=O	44.8%
C=C1C(=O)O[C@H]2[C@H]1CC/C(C=Nc1c(N)cc(C(F)(F)F)cc1C(F)(F)F)=C\CC[C@@]1(C)O[C@@H]21	-53.1% (active)
Cc1cc(Nc2ncnc3ccc(NC4=NC(C)(C)CO4)cc23)ccc1Oc1ccn2ncnc2c1	47%

Compound	growth
COCc1c(-c2ccc(NC(=O)Nc3cc(C(F)(F)F)ccc3F)c(F)c2)c2c(N)ncnn2c1CN1CCOCC1	-7.25% (active)
COC(=O)Nc1nc2ccc(C(=O)c3ccc(N(C)C4COC4)cc3)cc2[nH]1	67.2%
CCCCCCCC(=O)SCC/C=C/[C@@H]1CC(=O)NCc2cccc(n2)C2=N[C@@](C)(CS2)C(=O)N[C@@H](C(C)C)C(=O)N1	68.9%
O=S1(=O)OC(c2ccc(O)c(Cl)c2)(c2ccc(O)c(Cl)c2)c2ccccc21	93.9%
CC1(O)CCC2CC3OC3(C)CCC3OC3(C)C(O)CC1C2(C)C (stereo not given)	115%
CC(=O)OC1Oc2ccccc2-c2oc(=O)c(-c3cc4ccc(N(C)C)cc4oc3=O)cc21 (stereo not given)	55%
CC/C(=C(/c1ccc(Cl)cc1)c1ccc(OCCN2CCCCC2)cc1)c1ccc(Cl)cc1	84.5%
COc1cc2c(Nc3ccc(Br)cc3F)ncnc2cc1OCC1CCN(C)CC1	57.5%
O=C1NC(=O)/C(=C/c2ccc3nccc(-c4ccncc4)c3c2)S1	-54.5% (active)
COc1cc(NC2CCC(=O)N2c2ccc(Cl)cc2Cl)cc(OC)c1OC (stereo not given)	99.9%
Cn1cnc2c(F)c(Nc3ccc(Br)cc3F)c(C(=O)NOCCO)cc21	56.6%
Cc1nc(Nc2n[nH]c3c2CN(C(=O)N[C@H](CN(C)C)c2ccccc2)C3(C)C)c2sccc2n1	-25.2% (active)
CSc1nc2ncnc(SC)c2[nH]1	98.2%
Cc1ccc2oc(=O)cc(-c3cc(-c4cc5ccccc5oc4=O)nc(N)c3C#N)c2c1	93.3%
COc1ccc(Cl)c(Nc2nc3ccccc3nc2NS(=O)(=O)c2cccc(NC(=O)C(C)(C)N)c2)c1	71.4%
O=C(Cc1ccc(/C=C/C(=O)c2ncc[nH]2)cc1)Nc1ccc(Br)cc1	46.5%
CC(=Nc1ccccc1)C1=C(O)C(Cc2ccccc2)NC1=O (stereo not given)	15.4%
COc1ccc(Br)cc1NC(=O)Nc1cccc2c1ccn2Cc1ccnc(N)c1	22.2%
COc1cc(Nc2c(C#N)cnc3cc(OCCCN4CCN(C)CC4)c(OC)cc23)c(Cl)cc1Cl	78.4%
CN(C)C1CCN(C(=O)c2ccc(NC(=O)Nc3ccc(-c4nc(N5CCOCC5)nc(N5CCOCC5)n4)cc3)cc2)CC1	-18.2% [2.5 µM] (active)
